SNCA expr inh = Primary qHTS assay for inhibitors of alpha-synuclein gene (SNCA) expression; HEK-293 SNCA-luciferase knock-in, luminescence, 24 h; AID 1671194, 2021; Potency, µM (titrated, usually from 57.2 µM), inactives show at the top dose activity change, negative = inhibition, most hits filed as inhibitors; 140,000 tested, 0.17% active;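 note: potency is the fitted concentration of half-maximal effect; plate controls were DMSO cells for no effect and cell-free wells for full effect; nearly all actives have a fitted effect of over 45% in size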
IP6K1 inhibitor = Primary qHTS assay for small molecule inhibitors of Inositol hexaphosphate kinase 1 (IP6K1); activity change, % (series mostly up to about 58 µM); Inositol hexakisphosphate kinase 1 (Homo sapiens), Q92551; 140,000 tested, 0.81% active; IP6K1 kinase, ADP-Glo luminescence, 2 h; active compounds read low; in the data active = activity change below about -25%; note: % is set by controls: 0 for no effect and ±100 for the full control effect
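ADP-Glo luminescence measures ADP made by human IP6K1 during a 2 h RT reaction with ATP/IP6 (mix at 1.3 mM/130 uM); top library doses 57.5 and 19.1 uM final.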
KDM5B inh = Primary screen for KDM5B Histone Demethylases FDH-coupled qHTS | AID 1347165, 2019 | Potency, µM (doses to about 57.7 µM), actives largely listed as inhibitors | Lysine-specific demethylase 5B (Homo sapiens), Q9UGL1 | KDM5B demethylase, FDH-coupled NADH fluorescence (FDH is formaldehyde dehydrogenase) | 220,000 tested, 2.6% active; note: potency is the fitted concentration of half-maximal effect; 0% is about no effect; nearly all actives have a fitted effect of over 70% in size
Target sequence (Q9UGL1 whole entry, looked up): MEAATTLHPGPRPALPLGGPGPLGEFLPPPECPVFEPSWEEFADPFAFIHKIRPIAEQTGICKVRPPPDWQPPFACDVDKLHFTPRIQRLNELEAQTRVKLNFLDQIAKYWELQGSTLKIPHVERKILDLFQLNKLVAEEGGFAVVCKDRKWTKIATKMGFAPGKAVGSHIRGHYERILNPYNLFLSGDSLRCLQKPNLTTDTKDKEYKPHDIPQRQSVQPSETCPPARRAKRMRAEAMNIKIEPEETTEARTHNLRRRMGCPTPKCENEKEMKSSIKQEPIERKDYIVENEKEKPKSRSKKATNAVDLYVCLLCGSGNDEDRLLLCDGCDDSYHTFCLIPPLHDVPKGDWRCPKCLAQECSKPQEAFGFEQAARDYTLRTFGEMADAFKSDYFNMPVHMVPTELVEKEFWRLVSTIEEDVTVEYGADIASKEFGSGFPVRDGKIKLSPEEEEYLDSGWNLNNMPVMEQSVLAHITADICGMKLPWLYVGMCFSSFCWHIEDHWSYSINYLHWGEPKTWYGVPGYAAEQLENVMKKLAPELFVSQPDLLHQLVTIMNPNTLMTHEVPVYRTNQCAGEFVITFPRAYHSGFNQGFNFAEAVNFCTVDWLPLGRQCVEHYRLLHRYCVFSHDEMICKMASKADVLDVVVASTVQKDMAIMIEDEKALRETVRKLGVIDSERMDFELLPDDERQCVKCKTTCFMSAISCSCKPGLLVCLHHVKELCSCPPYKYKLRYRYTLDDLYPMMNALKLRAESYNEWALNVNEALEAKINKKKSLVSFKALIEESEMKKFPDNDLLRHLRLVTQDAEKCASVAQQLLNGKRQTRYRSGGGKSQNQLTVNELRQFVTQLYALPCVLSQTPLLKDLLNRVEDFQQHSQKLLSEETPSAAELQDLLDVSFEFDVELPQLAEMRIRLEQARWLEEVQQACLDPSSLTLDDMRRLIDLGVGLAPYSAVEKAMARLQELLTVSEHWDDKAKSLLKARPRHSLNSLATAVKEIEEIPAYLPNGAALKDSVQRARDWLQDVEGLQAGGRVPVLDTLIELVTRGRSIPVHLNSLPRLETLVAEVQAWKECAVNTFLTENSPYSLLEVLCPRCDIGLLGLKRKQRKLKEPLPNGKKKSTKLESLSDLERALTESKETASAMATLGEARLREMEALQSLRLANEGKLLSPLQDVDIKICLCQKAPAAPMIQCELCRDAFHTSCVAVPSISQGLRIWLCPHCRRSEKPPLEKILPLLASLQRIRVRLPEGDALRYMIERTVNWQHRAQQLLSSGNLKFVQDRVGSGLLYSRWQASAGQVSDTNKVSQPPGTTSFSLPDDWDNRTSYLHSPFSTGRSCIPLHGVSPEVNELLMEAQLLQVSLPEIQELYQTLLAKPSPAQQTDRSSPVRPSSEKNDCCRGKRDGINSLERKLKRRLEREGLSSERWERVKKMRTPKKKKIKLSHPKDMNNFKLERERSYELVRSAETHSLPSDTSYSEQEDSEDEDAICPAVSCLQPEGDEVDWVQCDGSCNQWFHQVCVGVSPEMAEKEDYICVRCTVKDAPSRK
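qHTS format, multiple compound concentrations. Buffer 50 mM HEPES pH 7.5/0.01% Tween-20; 200 nM KDM5BΔAP final; 10 min compound preincubation; substrate-mix levels 12.5 µM peptide, 25 µM α-KG, 0.25 mM NAD⁺; 30 min RT; ΔRFU.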
SNCA viab count = GF-AFC viability counterscreen for inhibitors of alpha-synuclein gene (SNCA) expression. HEK-293-SNCA-luc viability, GF-AFC fluorescence, 24 h. 150,000 tested, 0.12% active. Potency, µM (top dose mostly 57.1 µM), without a hit: top-dose activity change, negative = cytotoxicity, usual class: cytotoxic. AID 1671193, 2021;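 note: potency is the fitted concentration of half-maximal effect; 0% = DMSO-treated cells and -100% = medium-only wells without cells; nearly all actives have a fitted effect of over 30% in size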
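HEK-293-SNCA-luc cells (1500/well) plated 24 h, then exposed 24 h to a dilution series; GF-AFC added 30 min at 37C, fluorescence 405/540 nm; normalised to medium-only and DMSO wells, Hill fit.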
The depositor's hits bear a star; i = inactive; ? = inconclusive; nt = no result shown; [ ] = remark or other dose. Rows were chosen to be rich in hits. Some 3% of all compounds tested hit in one or more screens of this group. Unless noted, calls come from the whole dose curve; as a rule, active = well fitted curve in the direction sought with a large enough effect; inconclusive = small, poorly fitted or top-dose-only effect, or another doubt; inactive = no such curve, though single readings can be large; an effect the other way counts as inactive or inconclusive.

SMILES	SNCA expr inh	IP6K1 inhibitor	KDM5B inh	SNCA viab count
O=C(NCc1ccc2c(c1)CCN2C(=O)c1ccc(F)cc1)c1c(F)cccc1F	-2%	1	i	-7%
COCCCNc1ccc2nnc(-c3ccc(C)cn3)n2n1	23%[87.6 µM]	-10	40µM*	-9%[87.6 µM]
CN(C)c1ccc(CN2CCC3(C2)C(=NC2CCCCC2)NC(=O)N3c2cc(F)cc(F)c2)cc1 (stereo not given)	?	-3	i	-29%
O=C1CC(c2ccccc2)N(C(=O)CNC(=O)c2ccccn2)CCCCCN1 (stereo not given)	-24%	-3	28µM*	-10%
COc1cc(F)ccc1-c1cc(C(=O)NCc2ccnc(N)c2)c2c(c1)ncn2C	0%[87.6 µM]	0	35µM*	-15%[87.6 µM]
COc1ccccc1NC(=O)c1cc(=O)c(OCc2ccc(Cl)cc2)co1	nt	nt	i	nt
COc1ccc2[nH]cc(CCNC(=O)C3CC(=O)N(c4n[nH]c5cccc(F)c45)C3)c2c1 (stereo not given)	-4%	-6	22µM*	-20%
CC(C)n1cnnc1-c1nn(C)c2c1CN(C(=O)c1n[nH]c3ccccc13)CC2	-1%	-17	i	-9%
O=C(c1n[nH]c2c1CCCC2)N1CCc2nc3cc[nH]n3c(=O)c2C1	4%	0	?	-2%
COc1ccc(-c2cc(C(=O)N3CCOCC3)c3c(C4CCNC4)nn(C)c3n2)cc1 (stereo not given)	1%	1	79µM*	-2%
Cc1ccc(NC(=O)c2cc(Cl)ccc2Cl)nc1	nt	nt	i	nt
Cc1ccc(C(=O)N[C@@H]2CN(c3ncccn3)C[C@H]2CO)nc1	5%	7	20µM*	-2%
O=C1CCN(CC(O)Cc2ccccc2)c2cc3c(cc2CN1Cc1ccccc1)OCO3 (stereo not given)	nt	3	nt	nt
c1cc(CN2CCOCC2)cc(-c2cnn3ccccc23)c1	7%	-15	32µM*	2%
Cn1ccc2c(C(=O)NCc3cccnc3)nc(-c3cccc(F)c3)cc21	-8%[87.6 µM]	2	22µM*	-9%[87.6 µM]
COc1ccc(CNc2nccc(-c3c(C)nn(C)c3C)n2)cc1OC	-26%	13	?	-15%
O=C(NCc1ccccc1)N1CCC2(CC1)N(Cc1cccc(F)c1)C(=O)CS2=O (stereo not given)	-1%	-12	nt	3%
COc1nc2nc(CCc3ccccc3)n(C)c2cc1-c1ccnc(C)c1	74%[87.6 µM]	5	40µM*	-22%[87.6 µM]
COc1ccc(C(=O)N2CC(Oc3ccccc3-c3nc(-c4ccccc4)no3)C2)cc1	-31%	17	25µM*	?
CN(Cc1ccccc1)C(=O)c1ccc2c(c1)NC(C)(CCCCN1CCOCC1)CO2 (stereo not given)	?	-5	?	9%[87.6 µM]
CN(C)C1CCN(c2ccc(-c3nc(CCCc4ccccc4)no3)cn2)CC1	90%	4	?	?
COc1ccccc1-c1nc2nccc(-c3ccc4c(c3)OCCCO4)n2n1	4%	-3	14µM*	-16%
COc1ccc(OC2CCN(C(C)=O)CC2)c(C(=O)NCCc2c(C)n[nH]c2C)c1	-22%	-2	28µM*	2%
O=c1[nH]c(-c2ccc(F)cc2)nc2c1CCN(S(=O)(=O)c1ccc3c(c1)CCC3)C2	1%	29	?	6%
O=C(NCC1CC1)c1ccc2nccn2c1	37%[87.6 µM]	14	nt	-9%[87.6 µM]
SMILES	SNCA expr inh	IP6K1 inhibitor	KDM5B inh	SNCA viab count
Cn1ncc2c(-c3ccc(Cl)cc3Cl)cc(C(=O)N3CCN(c4ncccn4)CC3)nc21	-2%	4	?	-3%
CC(C)c1noc(-c2cccn3c(CNC(=O)c4ccc(F)cc4Cl)nnc23)n1	-23%	-1	25µM*	0%
CN(c1ccccc1)c1ccc2nnc(-c3cc(C(=O)Nc4ccccn4)ccn3)n2n1	-8%[87.6 µM]	-13	11µM*	-19%[87.6 µM]
COc1ccc(NC(=O)Nc2ccc(C)n(CC(=O)Nc3ccc(C)c(C)c3)c2=O)cc1	63%	-1	18µM*	1%
O=C(NCc1nnc2cc(-c3nc(C4CC4)no3)ccn12)c1ccc(F)cc1	12%	-5	i	-5%
COc1ccccc1-c1cccc(C(=O)N2CCC[C@H]2C(=O)NCc2ccc(C(F)(F)F)cc2)c1	4%	-9	nt	-25%[12.5 µM]
Cn1ncc2c(C(=O)NCCc3ccc(Cl)cc3)cc(-c3ccc(Cl)cc3)nc21	?	2	?	-9%
Cc1cc(C)c(CNC(=O)c2cc(-c3ccccc3)cc3c2OCCN3C)c(=O)[nH]1	-15%[87.6 µM]	1	32µM*	4%[87.6 µM]
CC(C(=O)Nc1ccccc1)n1nc(-c2ccccc2)c2c(c1=O)CCCC2 (stereo not given)	nt	nt	i	nt
CCCc1noc(-c2ccn3c(CNC(=O)Cc4cccc(F)c4)nnc3c2)n1	0%	11	7.1µM*	11%
Cc1ccc(C(=O)N2CCC3(CC2)CC(N(Cc2ccc(F)cc2)C2CC2)CCO3)cc1 (stereo not given)	-7%	-16	i	-5%
COc1ccc(-c2ccc3ncc(Nc4ccccc4F)n3n2)cc1OC	-11%[87.6 µM]	-17	i	-11%[87.6 µM]
CCCCn1c(=O)n(CC(O)COc2ccc(CC)cc2)c(=O)c2c1ncn2CCOC (stereo not given)	nt	nt	i	nt
N#Cc1ccc(CN2CCc3nc(C(=O)Nc4cccc(C(F)(F)F)c4)oc3CC2)cc1	-26%	11	22µM*	-17%
Cn1cnc2cc(-c3cccc(C(F)(F)F)c3)cc(C(=O)NCc3cccnc3)c21	13%[87.6 µM]	-7	?	-24%[87.6 µM]
COc1ccc(-c2nc(C3CC3)nc3c2CCN(CC2CCCCC2)CC3)cc1	-5%	-4	25µM*	1%
Cc1ccc(CNC(=O)c2ccc(-c3ccc(N4CCSCC4)nc3)cc2)o1	24%	-6	i	?
COc1ccc2c3c1CN(C(=O)COc1ccccc1)CC3=CC(C)(C)CO2	nt	10	nt	nt
Cc1c(C(=O)C(=O)N(C)Cc2ccccc2)c2ccccc2n1C	nt	nt	i	nt
COc1cc(NC(=O)C2(C#N)CCCC2)c(OC)cc1NC(=O)c1ccccc1	nt	nt	i	nt
Cc1nn2c(c1-c1ccccc1-c1ccccc1)N(CCC(C)C)CCC2	1.1µM*	-9	6.3µM*	?
Cc1ccc(C(=O)NC2CCCN(c3ccc4nnc(C5CC5)n4n3)C2)cc1 (stereo not given)	nt	-5	nt	nt
COc1ccc(OCC(=O)N2CCCC3(C2)Nc2cccnc2NC3=NC2CCCC2)cc1 (stereo not given)	-12%	17	25µM*	-13%
CCCCNC(=O)c1cc(NC(=O)CC)cc2nc(C)ccc12	-25%	12	25µM*	-1%
CC#CCn1cc2c3c(cccc31)[C@H](CC(C)C)N[C@H](C(=O)N1CCN(C)CC1)C2	-11%[87.6 µM]	-2	?	-1%[87.6 µM]
COc1ccccc1-c1cc2c(nc1-c1ccccc1)nc(C(=O)NC1CCN(C)CC1)n2C	-6%	5	28µM*	?
